± gives the standard deviation of the averaged measurements. In all, about 25,000 sequences were measured (“ln(normalized median fluorescence intensity)”: median about 8.6, highest 2% from about 10 on). Only a selection was taken, and the highest values are over-represented in it overall.

The experiment relates to PfAP2-EXP AP2 domain (GST-tagged). The experiment can be described thus: gcPBM binding intensity (ln(normalized median fluorescence intensity)); higher = stronger DNA binding. An outline of the steps:
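Alexa488 anti-GST antibody, scanned at 488 nm, detected GST-tagged P. falciparum DNA-binding domains that had been expressed in E. coli and incubated for 1 h on an Agilent 4 × 180k array. The array carried primer-extended double-stranded 36-bp intergenic genomic probes and negative controls. Binding intensity is the highest Masliner-normalised natural-log median intensity across replicate spots of either orientation of each probe.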
For the sequence “AAATTTATAAAGAACACACACATATATATATATATA [CACACA_site48]”, the “gcPBM binding intensity (ln)” value amounted to 10.2 ± 0.27.
For “AGTTGGATACGAAGATGTACAATAATAATAATTAAG [XGTACX_site3561]”, the “gcPBM binding intensity (ln)” value was determined as 8.9 ± 0.35.
Consider “ATAAAAAAAAGAAAAACACACACATATATATATATA [CACACA_site8243]”, for which the “gcPBM binding intensity (ln)” value was found to be 10.2 ± 0.16.
Next, “AAAAAAATCACATAAAATACTTTATTTTATATTATA [GTGCAC_negctrl_site372]”: 7.89 ± 0.36.
Take “TTAAAAAAAAAACACACACACATACACATATATATA [CACACA_site3299]”: the “gcPBM binding intensity (ln)” value amounted to 8.77 ± 0.33.
Take “TATATTAAATATTACACACATACATTTAGTGTCAAA [CACACA_site1990]”: the “gcPBM binding intensity (ln)” value came out at 8.35 ± 0.37.
“AATGGGTAAACATACACACACACATATATATATATA [CACACA_site1991]”: the “gcPBM binding intensity (ln)” value came out at 10.1 ± 0.33.
Under “ATAATAAAAAAAATTAGTACATATATAAATATAAAT [XGTACX_site1937]” stands 8.3 ± 0.33; under “TCATTCCATACTTTAACACACAAATATATTTAATCC [CACACA_site145]”, 8.76 ± 0.53.
As for “AGGATACACGGACACACACACATATAGATTTATATA [CACACA_site6552]”, the “gcPBM binding intensity (ln)” value came out at 8.59 ± 0.52.
On to “ATATATATATATAGTTGTACTTAATTTTATATGTTA [XGTACX_site5256]”, for which the “gcPBM binding intensity (ln)” value was determined as 10.2 ± 0.15.
Under “AAAAAAAAAAAAAGGTGTACATAAGTAAATTCATAT [XGTACX_site4206]” stands 8.7 ± 0.54; under “AAATTATAATATAATACACACATAAAAAAAAAATCA [CACACA_site3634]”, 8.6 ± 0.43.
As for “GCTTCTTAGTATACTTTATAAAATATATATTAAATA [XGTACX_negctrl_site57]”, the “gcPBM binding intensity (ln)” value was 8.75 ± 0.47.
Consider “ATGCTCAGGAAAACATGTACAAAATTATTTGTTATA [XGTACX_site4306]”, for which the “gcPBM binding intensity (ln)” value turned out to be 8.31 ± 0.34.
Take “AAAATAAATATAAAATGTACTTATATATATATATAT [XGTACX_site7803]”: the “gcPBM binding intensity (ln)” value came out at 9.97 ± 0.47.
Turning to “TCCCATAATATTAGTAGTACTATTAATATTTTCAGG [XGTACX_site4925]”, the “gcPBM binding intensity (ln)” value amounted to 8.33 ± 0.42.
Turning to “AATACACAAATATATTGTACATATATATATATATAT [XGTACX_site2440]”, the “gcPBM binding intensity (ln)” value turned out to be 9.85 ± 0.34.
Turning to “TAATATTAATCCTAGTGTACATTAATTTATATGTAT [XGTACX_site3583]”, the “gcPBM binding intensity (ln)” value was found to be 8.51 ± 0.45.
On to “ACAAGAACAGAACGTACACACACATATATATATATA [CACACA_site9143]”, for which the “gcPBM binding intensity (ln)” value turned out to be 9.97 ± 0.39.
Next, “TATATATATATATATTGTACTTATGTTTATATTCAT [XGTACX_site6258]”: 10.1 ± 0.2; “TAATGATAAATACATACACACAAAAAATGATATATA [CACACA_site7258]”: 8.6 ± 0.32; “AATTAATGGTTAAAGGTGCACAATACATATATTACA [GTGCAC_site9943]”: 9.57 ± 0.45.
Under “ATATATATGTATGTATGTACTTATTTATTTATTTAT [XGTACX_site7740]” stands 8.32 ± 0.16; under “TAAAAAATTATATTCACACACATACACATATATATA [CACACA_site545]”, 8.54 ± 0.43.
Take “TAAACCAAAAAAAGTAGTACAAATATTATAAAAAAA [XGTACX_site8497]”: the “gcPBM binding intensity (ln)” value amounted to 8.69 ± 0.39.
Under “AAGAAATAAATACATACACACATATATAAATAAATA [CACACA_site7559]” stands 8.68 ± 0.18; under “TATACATATTTCTATTGTACATAAACTAAATCTTCA [XGTACX_site28]”, 8.27 ± 0.49; under “TATTTATATTTATATACACACATACATATTTATATT [CACACA_site6535]”, 8.41 ± 0.33.
Regarding “AAAAAAAAAAAACACACACACACACCCAAATATATA [CACACA_site150]”, the “gcPBM binding intensity (ln)” value was 8.49 ± 0.61.
Under “CTGTATTCATAATTCACACAAATGGTTTATATGAAT [CACACA_site4315]” stands 8.5 ± 0.31; under “GATTATTTTATAAGTACACACATTTATATATAATAA [CACACA_site2573]”, 8.41 ± 0.33; under “TACTATTTAAAATATGAACACACATTATTTGTTTTA [CACACA_site8870]”, 8.13 ± 0.3.
As for “GGGGGGGGAGGGTGAATACACACGTAATAATCATAA [CACACA_site1716]”, the “gcPBM binding intensity (ln)” value was 10.8 ± 0.15.
With “TATTATATTCTGCTTACACACATATATATATATATA [CACACA_site3060]”, the “gcPBM binding intensity (ln)” value was found to be 10.3 ± 0.38.
With “TACAGACATACATACACACATACATATATATATATA [CACACA_site1940]”, the “gcPBM binding intensity (ln)” value is 10.1 ± 0.11.
Next, “CACAGACACCCATACACACACATACCCATATATATA [CACACA_site5023]”: 8.79 ± 0.32; “TTGCCTTAAAAAGGAACACACATGCTTTTTTTAGTT [CACACA_site938]”: 8.37 ± 0.45.
“TTTAATATGTATTTTTTTTTTTTTTTTTTTTTTTTT [XGTACX_negctrl_site440]”: the “gcPBM binding intensity (ln)” value was found to be 9.06 ± 0.085.
On to “ACATTATATAAAATATGTACACATAAATAAATAAAT [XGTACX_site5031]”, for which the “gcPBM binding intensity (ln)” value came out at 8.73 ± 0.41.
Consider “GTTATTTATAGACACACACACATGCATGCACATATA [CACACA_site6204]”, for which the “gcPBM binding intensity (ln)” value amounted to 10.2 ± 0.39.
With “ATTATATATGTATAAATATGCTATATATATATATAT [GTGCAC_negctrl_site430]”, the “gcPBM binding intensity (ln)” value is 10.3 ± 0.17.
As for “ATATTGTTATATGTTTGTACATATTTTTTATATTTT [XGTACX_site6834]”, the “gcPBM binding intensity (ln)” value was determined as 8.93 ± 0.91.
Under “TTTCTTATTTTGGATTGTACGTATATTTTTCATTTT [XGTACX_site224]” stands 8.93 ± 0.38; under “AAAAAAAACGGACACACACACATAAATATATATAAA [CACACA_site4260]”, 9.02 ± 0.4; under “GTTTCCTTAATATTCACACACATATATATAATATAT [CACACA_site1856]”, 8.95 ± 0.33.
Consider “ATACATGAATAAATATGTACACATATAAAAACATAT [XGTACX_site2740]”, for which the “gcPBM binding intensity (ln)” value came out at 8.68 ± 0.23.
Under “ATATTTCAAAATGAAAGTACATATAAAAATTATACA [XGTACX_site3787]” stands 8.31 ± 0.29.
Regarding “ACATATTAAAATATATGTACATAAAATATGAAAAAA [XGTACX_site5869]”, the “gcPBM binding intensity (ln)” value was 8.82 ± 0.3.
As for “TTTTTTTTTTTTTTATGTACGAAAGAAAAGCACATA [XGTACX_site8261]”, the “gcPBM binding intensity (ln)” value turned out to be 8.57 ± 0.27.
Take “GTTTATATTTAATTTTTTTGTTTTTTTGTGTAATTC [XGTACX_negctrl_site194]”: the “gcPBM binding intensity (ln)” value was determined as 8.53 ± 0.47.
As for “CATACATATATTATTGCACACATATAAAATACCCCC [CACACA_site9292]”, the “gcPBM binding intensity (ln)” value stood at 10.2 ± 0.33.
“ATATTTATTTATTTATGTACGCACACAGTTGATATT [XGTACX_site5808]”: the “gcPBM binding intensity (ln)” value came out at 8.92 ± 0.4.
For “TAGATAGATTAAAATACATGCATATTATTAAAAAAT [TGCATGCA_site739]”, the “gcPBM binding intensity (ln)” value came to 8.84 ± 0.13.
With “CATATATATATATATACACACATATATATTTTCTTT [CACACA_site1457]”, the “gcPBM binding intensity (ln)” value is 8.69 ± 0.15.
Under “CCCTCTTCTCTCATATCACACATGTCATCCTTATCC [CACACA_site5078]” stands 9.15 ± 0.42; under “AGGATAATATACAAAAGTACATAAAACTAAAAAAAC [XGTACX_site605]”, 9.01 ± 0.24.

The record behind these values is the supplement of paper PMC11417369.
